Source: PubChem BioAssay (Tox21)
Unmarked numbers belong to inactive results. Entries that show only a call come without a potency. The source made the active and inactive calls. Calls follow the shape of the full dose curve.

test: G protein-coupled receptor (GPCR) small molecule agonists, calcium flux assay: HEK293 wild type cell line counter screen (AID 1920065); settings: HEK293 WT calcium flux, fluorescence, agonist mode; series mostly up to 57.6 µM
Source text: U.S. Tox21 Program National Center for Advancing Translational Sciences [NCATS] Division of Preclinical Innovation [DPI] U.S. Environmental Protection Agency [EPA] National Institutes of Environmental Health Sciences [NIEHS] National Toxicology Program [NTP] U.S. Food and Drug Administration [FDA] Assay overview: The increased intracellular calcium release that occurred upon G protein-coupled receptor (GPCR) activation led to the frequent use of calcium flux assays to detect GPCR activation. For the purpose of studying and screening compounds that may activate GPCR, receptor-overexpressing models were typically generated using Hek293 wild-type (WT) cells. In order to eliminate the compounds that may have induced calcium release for non-specific activation, a counter-assay utilizing calcium flux on Hek293 WT cells was performed. The data were formulated in order to serve as a control for any calcium flux detection utilizing Hek293 cells with either GPCR overexpression or gene modification. The procurement of Hek293 WT cells from ATCC. Fluorescence intensity can be utilized to determine the activation of the compound in a calcium flux assay. As a counter control, this cell line was utilized to screen the Tox21 10K compound library.
Assay Protocol Summary: Hek293 cells were dispensed at 1500cells/4uL/well in 1536-well black wall/clear bottom plates using a multidrop dispenser. After the assay plates were incubated at a 37 C/5% CO2 incubator for 18 hours, 4 uL of Calcium Dye Solution was added to each well. The plates were incubated at 37 C for 1 hour. For agonist mode, 23 nL of compounds dissolved in DMSO, positive control (ATP) or DMSO only was transferred to the assay plate by a pin tool station. The fluorescence intensity in the plates was measured using FDSS 7000EX kinetic plate reader with a filter set of Ex/Em=480/540 for 3 min at 1 sec intervals. Each test compound was measured at 15 concentrations and in triplicates.

| Structure (SMILES) | Potency | activation |
| --- | --- | --- |
| Fc1ccccc1 | inactive | – |
| NC(=O)c1ccccc1C(N)=O | inactive | – |
| Cc1cc(=O)c2c(O)c3c(O)cc(=O)c4c3c3c(cc(O)c1c23)C(C)(C)C=4O | – | 4.32% [at 11.8 µM] |
| Cc1nc([N+](=O)[O-])cn1-c1ccc([N+](=O)[O-])cc1 | inactive | – |
| CCc1oc2ccccc2c1C(=O)c1cc(Br)c(O)c(Br)c1 | inactive | – |
| CN1CCC(Nc2ncc3ncnc(Nc4ccc(F)c(Cl)c4)c3n2)CC1 | inactive | – |
| C1CN(SSN2CCOCC2)CCO1 | inactive | – |
| CCOC(=O)c1ccc(C#Cc2ccc3c(c2)C(C)(C)CCS3)nc1 | inactive | – |
| Clc1cccc(Cl)n1 | inactive | – |
| Cc1cc2cc3c(C)cc(=O)oc3c(C)c2o1 | inactive | – |
| CN(C)CCCN(C)C | – | -1.22% [at 5.23 µM] |
| CC1CN(c2cc3c(cc2F)c(=O)c(C(=O)O)cn3-c2ccc(F)cc2F)CCN1 (stereo not given) | – | 0.9% [at 5.23 µM] |
| c1ccc2sc(SN3CCOCC3)nc2c1 | inactive | – |
| CCCCCCCCCOC(=O)CCCCC(=O)OCCCCCCC | inactive | – |
| Nc1cccc(O)c1 | inactive | – |
| CCCCCCCCCCCCN1CCCCCC1=O | inactive | – |
| O=C(NN1CCCC1)NS(=O)(=O)c1ccc(Cl)cc1 | inactive | – |
| CCOC(=O)C1=C[C@]2(CC)CCCN3CCc4c(n1c1ccccc41)[C@@H]32 | inactive | – |
| NNc1nc(-c2ccc(N)cc2)cs1 | inactive | – |
| NNC(=O)CCCCC(=O)NN | inactive | – |

| Structure (SMILES) | Potency | activation |
| --- | --- | --- |
| Cc1ncc([C@@H](CCCCCCc2ccc3c(n2)NCCC3)CC(=O)O)cn1 | inactive | – |
| O=C(NOCC1CC1)c1ccc(F)c(F)c1Nc1ccc(I)cc1Cl | inactive | – |
| O=C(O)CCCCCCCCCCCBr | inactive | – |
| OCc1c[nH]c2ccccc12 | inactive | – |
| CCOC(=O)Nc1ccc2c(c1)N(C(=O)CCN1CCOCC1)c1ccccc1S2 | inactive | – |
| c1ccc(Sc2ccccc2)cc1 | inactive | – |
| O=C(c1ccccc1)C1CCCCC1 | inactive | – |
| CC(C)CCOCc1ccccc1 | inactive | – |
| CC1=CC=C(C(C)C)CC1 | inactive | – |
| Nc1cc(Cl)cc(S(=O)(=O)O)c1O | inactive | – |
| CCCCCCCCCCCCN1CCCC1=O | inactive | – |
| CCCCc1oc2ccccc2c1C(=O)c1cc(I)c(OCCN(CC)CC)c(I)c1 | inactive | – |
| CC1(COc2ccc(CC3SC(=O)NC3=O)cc2)CCCCC1 (stereo not given) | inactive | – |
| CC[C@]1(O)C[C@H]2CN(CCc3c([nH]c4ccccc34)[C@@](C(=O)OC)(c3cc4c(cc3OC)N(C=O)[C@H]3[C@@](O)(C(=O)OC)[C@H](OC(C)=O)[C@]5(CC)C=CCN6CC[C@]43[C@@H]65)C2)C1 | inactive | – |
| CN(C/C=C/C#CC(C)(C)C)Cc1cccc2ccccc12 | inactive | – |
| CC(=O)NC1(c2cccc(F)c2)CCN(CC[C@@]2(c3ccc(Cl)c(Cl)c3)CN(c3ccccc3)C(=O)CO2)CC1 | inactive | – |
| O=C1c2ccccc2C(=O)N1SC1CCCCC1 | inactive | – |
| N[C@@H]1CONC1=O | inactive | – |
| Oc1ccc2c(c1)Cc1ccccc1-2 | inactive | – |
| CN(C)CCOC(c1ccccc1)c1ccccc1 (tested in a mixture with another compound) | inactive | – |
